Data reported in the supplement of paper PMC10849652.
The full data set covers some 8,800 targets. This sample favours those with a hit. About 0.5% of all pairs of compound and target were hits.

Key:
Experiment in all cases: log2 fold change, soluble protein after heating vs DMSO (PISA); higher = thermal stabilisation; K562 lysate, 10 uM; active = over 0.2 and 3.5 SD of the protein, either way, in both replicates (recomputed)
lapatinib = compound: CS(=O)(=O)CCNCc1ccc(-c2ccc3ncnc(Nc4ccc(OCc5cccc(F)c5)c(Cl)c4)c3c2)o1 [lapatinib]
Outline: (§1)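 K562 pellets were dounce-homogenised in PBS pH 7.4 with 1 mM MgCl2, and the crude extract at 1 mg/mL protein was treated with 10 μM compound for 30 min. Aliquots were heated for 3 min across 48°C-58°C, pooled, and brought to 0.5% NP-40 at 4°C; soluble protein was the supernatant after 21,000xg for 90 min. Soluble protein was quantified by TMTpro 16plex LC-MS/MS with channel sums equalised, and reported as log2 fold change in thermal stability against DMSO controls, with values from duplicates.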

pictilisib = compound: CS(=O)(=O)N1CCN(Cc2cc3nc(-c4cccc5[nH]ncc45)nc(N4CCOCC4)c3s2)CC1 [pictilisib]
Outline: as §1

crizotinib = compound: C[C@@H](Oc1cc(-c2cnn(C3CCNCC3)c2)cnc1N)c1c(Cl)ccc(F)c1Cl [crizotinib]
Outline: as §1

[1] = compound: C[C@H](C1=CC=C(C=C1)C(=O)NC2=C3C=CNC3=NC=C2)N
Outline: as §1

duvelisib = compound: C[C@H](Nc1ncnc2nc[nH]c12)c1cc2cccc(Cl)c2c(=O)n1-c1ccccc1 [duvelisib]
Outline: as §1

gandotinib = compound: Cc1cc(Nc2cc(CN3CCOCC3)c3nc(C)c(Cc4ccc(Cl)cc4F)n3n2)n[nH]1 [gandotinib]
Outline: as §1

tozasertib = compound: Cc1cc(Nc2cc(N3CCN(C)CC3)nc(Sc3ccc(NC(=O)C4CC4)cc3)n2)n[nH]1 [tozasertib]
Outline: as §1

doramapimod = compound: Cc1ccc(-n2nc(C(C)(C)C)cc2NC(=O)Nc2ccc(OCCN3CCOCC3)c3ccccc23)cc1 [doramapimod]
Outline: as §1

bafetinib = compound: Cc1ccc(NC(=O)c2ccc(CN3CC[C@H](N(C)C)C3)c(C(F)(F)F)c2)cc1Nc1nccc(-c2cncnc2)n1 [bafetinib]
Outline: as §1

[2] = compound: Cc1cccc(CC(=O)N2CCc3c2ccc(-c2cn(C)c4ncnc(N)c24)c3F)n1
Outline: as §1

Measured: log2 fold change

HECTD4 (UniProt J3KPF0)
inactive: lapatinib -0.024 | pictilisib -0.043 | crizotinib -0.127 | [1] -0.005 | duvelisib -0.004 | gandotinib -0.024 | tozasertib 0.01 | doramapimod -0.002 | bafetinib -0.083 | [2] 0.101

HMBOX1 isoform 5 (UniProt Q6NT76)
active: lapatinib 0.254
inactive: pictilisib -0.097 | crizotinib 0.023 | [1] 0 | duvelisib 0.021 | gandotinib 0.052 | tozasertib 0.035 | doramapimod -0.013 | bafetinib 0.112 | [2] 0.129

INTS14 (UniProt Q96SY0)
UniProt Q96SY0, sequence (Q96SY0 whole entry, looked up): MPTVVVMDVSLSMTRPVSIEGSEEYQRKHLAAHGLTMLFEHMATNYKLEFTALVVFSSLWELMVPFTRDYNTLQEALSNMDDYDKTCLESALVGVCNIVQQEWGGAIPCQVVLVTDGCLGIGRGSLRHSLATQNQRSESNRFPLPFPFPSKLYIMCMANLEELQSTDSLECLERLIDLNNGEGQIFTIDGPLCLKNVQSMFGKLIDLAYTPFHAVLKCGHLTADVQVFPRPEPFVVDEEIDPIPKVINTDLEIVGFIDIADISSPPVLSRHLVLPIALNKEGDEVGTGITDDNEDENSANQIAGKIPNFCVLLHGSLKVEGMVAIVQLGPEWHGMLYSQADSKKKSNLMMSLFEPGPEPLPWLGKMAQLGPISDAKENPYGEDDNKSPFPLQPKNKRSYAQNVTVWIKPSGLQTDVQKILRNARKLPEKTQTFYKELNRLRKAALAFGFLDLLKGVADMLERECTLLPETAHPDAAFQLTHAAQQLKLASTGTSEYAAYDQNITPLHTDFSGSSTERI
inactive: lapatinib 0 | pictilisib 0.016 | crizotinib 0.005 | [1] 0.038 | duvelisib 0.012 | gandotinib -0.035 | tozasertib -0.011 | doramapimod -0.012 | bafetinib 0.009 | [2] -0.027

IGF2BP2 (UniProt Q9Y6M1)
UniProt Q9Y6M1, sequence (Q9Y6M1 whole entry, looked up): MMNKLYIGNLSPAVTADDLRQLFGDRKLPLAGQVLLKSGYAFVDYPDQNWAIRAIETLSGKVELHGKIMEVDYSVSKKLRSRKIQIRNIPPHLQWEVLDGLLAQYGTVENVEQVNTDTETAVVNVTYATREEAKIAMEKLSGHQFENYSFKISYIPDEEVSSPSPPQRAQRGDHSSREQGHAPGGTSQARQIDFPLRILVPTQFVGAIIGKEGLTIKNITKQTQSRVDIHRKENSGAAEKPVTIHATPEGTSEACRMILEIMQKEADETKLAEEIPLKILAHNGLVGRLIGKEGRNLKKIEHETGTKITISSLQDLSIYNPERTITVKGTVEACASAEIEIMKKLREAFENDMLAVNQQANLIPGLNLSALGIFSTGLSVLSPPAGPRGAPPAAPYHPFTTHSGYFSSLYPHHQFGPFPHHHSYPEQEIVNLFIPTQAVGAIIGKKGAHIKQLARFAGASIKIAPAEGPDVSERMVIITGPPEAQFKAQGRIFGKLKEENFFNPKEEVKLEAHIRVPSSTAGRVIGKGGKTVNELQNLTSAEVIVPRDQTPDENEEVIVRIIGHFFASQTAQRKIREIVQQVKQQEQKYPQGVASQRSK
inactive: lapatinib -0.034 | pictilisib -0.015 | crizotinib 0.012 | [1] -0.031 | duvelisib 0 | gandotinib 0.009 | tozasertib -0.011 | doramapimod 0.021 | bafetinib -0.093 | [2] 0.048

GTPBP2 (UniProt Q9BX10)
UniProt Q9BX10, sequence (Q9BX10 whole entry, looked up): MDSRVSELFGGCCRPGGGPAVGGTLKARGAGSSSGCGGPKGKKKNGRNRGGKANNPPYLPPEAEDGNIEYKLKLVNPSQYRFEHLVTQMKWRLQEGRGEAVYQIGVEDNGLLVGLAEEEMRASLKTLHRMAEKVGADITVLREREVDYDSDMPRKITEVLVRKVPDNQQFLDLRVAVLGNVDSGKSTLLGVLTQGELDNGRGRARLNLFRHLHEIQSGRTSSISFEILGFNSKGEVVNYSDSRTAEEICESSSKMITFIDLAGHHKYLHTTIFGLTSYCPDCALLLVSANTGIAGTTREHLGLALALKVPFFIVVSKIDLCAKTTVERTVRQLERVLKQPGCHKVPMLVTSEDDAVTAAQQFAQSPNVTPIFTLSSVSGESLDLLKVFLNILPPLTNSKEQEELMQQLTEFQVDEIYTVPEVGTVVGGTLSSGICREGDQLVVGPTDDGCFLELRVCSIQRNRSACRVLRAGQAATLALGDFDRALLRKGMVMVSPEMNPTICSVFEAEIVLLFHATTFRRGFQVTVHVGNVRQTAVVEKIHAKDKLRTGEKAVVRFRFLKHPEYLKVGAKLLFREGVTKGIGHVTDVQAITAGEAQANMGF
inactive: lapatinib 0.064 | pictilisib -0.056 | crizotinib -0.052 | [1] 0.021 | duvelisib 0.043 | gandotinib -0.098 | tozasertib -0.048 | doramapimod 0.027 | bafetinib -0.038 | [2] 0.009

KARS1 (UniProt Q15046)
UniProt Q15046, sequence (Q15046 whole entry, looked up): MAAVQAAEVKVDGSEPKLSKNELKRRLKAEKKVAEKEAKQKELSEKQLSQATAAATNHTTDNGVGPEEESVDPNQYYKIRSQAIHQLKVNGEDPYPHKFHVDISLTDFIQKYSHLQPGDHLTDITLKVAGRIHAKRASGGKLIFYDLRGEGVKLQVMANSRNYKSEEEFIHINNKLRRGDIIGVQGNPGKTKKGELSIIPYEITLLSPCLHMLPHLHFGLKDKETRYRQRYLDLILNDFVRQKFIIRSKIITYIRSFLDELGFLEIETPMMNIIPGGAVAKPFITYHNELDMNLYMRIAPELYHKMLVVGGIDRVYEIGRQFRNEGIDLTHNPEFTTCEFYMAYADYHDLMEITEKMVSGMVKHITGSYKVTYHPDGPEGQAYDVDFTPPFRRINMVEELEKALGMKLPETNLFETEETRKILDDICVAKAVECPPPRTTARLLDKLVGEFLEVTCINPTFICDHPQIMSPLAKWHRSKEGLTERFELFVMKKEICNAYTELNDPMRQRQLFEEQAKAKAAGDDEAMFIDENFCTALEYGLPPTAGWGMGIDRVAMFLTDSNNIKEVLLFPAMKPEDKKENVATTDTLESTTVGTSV
inactive: lapatinib -0.002 | pictilisib 0 | crizotinib 0.003 | [1] 0.036 | duvelisib 0.004 | gandotinib -0.082 | tozasertib 0.025 | doramapimod 0.007 | bafetinib -0.025 | [2] -0.026

HDAC1 (UniProt Q13547)
UniProt Q13547, sequence (Q13547 whole entry, looked up): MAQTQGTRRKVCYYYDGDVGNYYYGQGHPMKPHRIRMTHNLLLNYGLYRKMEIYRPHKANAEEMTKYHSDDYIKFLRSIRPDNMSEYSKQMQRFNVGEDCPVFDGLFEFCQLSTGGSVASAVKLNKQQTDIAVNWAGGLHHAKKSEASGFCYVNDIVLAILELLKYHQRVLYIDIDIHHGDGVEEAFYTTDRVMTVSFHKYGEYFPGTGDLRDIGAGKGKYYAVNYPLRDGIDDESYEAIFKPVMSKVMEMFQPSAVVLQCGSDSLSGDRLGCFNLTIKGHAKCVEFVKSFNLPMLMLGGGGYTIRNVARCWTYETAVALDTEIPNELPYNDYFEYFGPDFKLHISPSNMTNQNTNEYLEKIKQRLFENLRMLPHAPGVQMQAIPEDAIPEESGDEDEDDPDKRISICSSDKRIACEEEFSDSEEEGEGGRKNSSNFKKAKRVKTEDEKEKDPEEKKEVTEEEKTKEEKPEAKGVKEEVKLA
inactive: lapatinib 0.004 | pictilisib 0.01 | crizotinib -0.014 | [1] -0.04 | duvelisib -0.029 | gandotinib -0.004 | tozasertib -0.015 | doramapimod 0.006 | bafetinib 0.036 | [2] 0.036

HSP90AA4P (UniProt Q58FG1)
UniProt Q58FG1, sequence (Q58FG1 whole entry, looked up): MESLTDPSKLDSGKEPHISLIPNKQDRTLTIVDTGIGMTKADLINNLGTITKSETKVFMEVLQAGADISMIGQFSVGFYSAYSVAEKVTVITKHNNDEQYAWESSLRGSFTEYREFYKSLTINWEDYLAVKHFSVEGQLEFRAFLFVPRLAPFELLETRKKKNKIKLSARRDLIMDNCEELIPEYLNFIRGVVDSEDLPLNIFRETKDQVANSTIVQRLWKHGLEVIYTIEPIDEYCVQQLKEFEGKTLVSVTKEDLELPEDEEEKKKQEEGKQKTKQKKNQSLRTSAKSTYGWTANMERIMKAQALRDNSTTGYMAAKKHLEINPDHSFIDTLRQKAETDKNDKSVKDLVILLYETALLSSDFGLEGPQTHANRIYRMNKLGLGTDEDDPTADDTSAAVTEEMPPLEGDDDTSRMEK
inactive: lapatinib -0.035 | pictilisib -0.129 | crizotinib -0.032 | duvelisib 0.011 | gandotinib 0.042 | tozasertib 0.08 | doramapimod -0.034 | bafetinib -0.235 | [2] 0.128
active: [1] -0.464

IFITM3 (UniProt Q01628)
UniProt Q01628, sequence (Q01628 whole entry, looked up): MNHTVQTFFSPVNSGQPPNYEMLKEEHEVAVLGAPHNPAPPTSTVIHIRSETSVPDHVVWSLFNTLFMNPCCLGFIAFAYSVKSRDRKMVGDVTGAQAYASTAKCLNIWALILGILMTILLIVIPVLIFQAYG
inactive: lapatinib -0.123 | pictilisib -0.067 | crizotinib -0.089 | [1] -0.103 | duvelisib -0.005 | gandotinib 0.035 | tozasertib -0.153 | doramapimod -0.034 | bafetinib 0.09 | [2] -0.022

GUSB (UniProt P08236)
UniProt P08236, sequence (P08236 whole entry, looked up): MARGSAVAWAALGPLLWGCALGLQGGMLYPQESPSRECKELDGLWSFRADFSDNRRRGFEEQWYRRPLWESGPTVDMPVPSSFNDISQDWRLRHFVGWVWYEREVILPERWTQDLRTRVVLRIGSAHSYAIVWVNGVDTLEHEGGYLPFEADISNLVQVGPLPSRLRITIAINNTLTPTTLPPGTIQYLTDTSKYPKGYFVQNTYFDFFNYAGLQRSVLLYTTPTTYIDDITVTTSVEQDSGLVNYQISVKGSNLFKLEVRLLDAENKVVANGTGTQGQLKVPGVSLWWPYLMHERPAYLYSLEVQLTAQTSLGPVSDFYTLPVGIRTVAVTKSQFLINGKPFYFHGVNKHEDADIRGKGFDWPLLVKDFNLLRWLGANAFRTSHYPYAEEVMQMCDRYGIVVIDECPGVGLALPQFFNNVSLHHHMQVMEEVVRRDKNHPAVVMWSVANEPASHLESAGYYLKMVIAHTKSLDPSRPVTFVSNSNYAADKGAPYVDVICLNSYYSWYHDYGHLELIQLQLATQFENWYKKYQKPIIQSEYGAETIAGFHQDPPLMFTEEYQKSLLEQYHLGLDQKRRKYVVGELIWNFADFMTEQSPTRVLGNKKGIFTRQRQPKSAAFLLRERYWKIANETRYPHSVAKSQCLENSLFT
inactive: lapatinib -0.097 | pictilisib -0.012 | crizotinib -0.044 | duvelisib 0.017 | gandotinib 0.228 | tozasertib 0.02 | doramapimod 0.037 | bafetinib -0.057 | [2] 0.27
active: [1] -0.547

HNRNPUL2 (UniProt Q1KMD3)
inactive: lapatinib -0.037 | pictilisib -0.028 | crizotinib -0.033 | [1] -0.002 | duvelisib 0.012 | gandotinib -0.005 | tozasertib 0.009 | doramapimod -0.008 | bafetinib -0.009 | [2] 0.043

INTS7 (UniProt Q9NVH2)
UniProt Q9NVH2, sequence (Q9NVH2 whole entry, looked up): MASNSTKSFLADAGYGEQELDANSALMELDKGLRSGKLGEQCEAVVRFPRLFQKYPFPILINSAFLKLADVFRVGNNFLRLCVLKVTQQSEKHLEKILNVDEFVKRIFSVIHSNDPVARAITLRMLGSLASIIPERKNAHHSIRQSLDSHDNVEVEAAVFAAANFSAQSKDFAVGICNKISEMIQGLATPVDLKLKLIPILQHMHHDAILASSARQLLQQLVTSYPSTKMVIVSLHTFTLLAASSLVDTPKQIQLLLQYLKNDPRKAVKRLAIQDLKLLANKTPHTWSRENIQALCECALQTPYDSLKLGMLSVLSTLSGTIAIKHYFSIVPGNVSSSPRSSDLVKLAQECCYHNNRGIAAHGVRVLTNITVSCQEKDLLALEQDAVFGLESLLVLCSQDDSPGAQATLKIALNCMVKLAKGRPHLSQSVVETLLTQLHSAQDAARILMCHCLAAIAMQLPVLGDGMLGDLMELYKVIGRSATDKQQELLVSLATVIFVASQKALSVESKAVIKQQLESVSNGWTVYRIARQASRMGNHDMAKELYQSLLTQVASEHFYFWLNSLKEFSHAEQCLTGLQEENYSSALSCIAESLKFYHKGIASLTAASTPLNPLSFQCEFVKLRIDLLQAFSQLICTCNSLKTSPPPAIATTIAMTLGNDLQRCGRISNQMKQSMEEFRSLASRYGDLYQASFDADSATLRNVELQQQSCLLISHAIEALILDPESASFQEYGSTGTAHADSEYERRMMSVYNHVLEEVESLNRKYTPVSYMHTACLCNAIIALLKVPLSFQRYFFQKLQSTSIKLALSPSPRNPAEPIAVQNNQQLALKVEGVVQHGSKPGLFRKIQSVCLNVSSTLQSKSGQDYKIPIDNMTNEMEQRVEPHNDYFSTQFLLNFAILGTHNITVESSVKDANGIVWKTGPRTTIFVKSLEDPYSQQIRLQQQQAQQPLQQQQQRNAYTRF
inactive: lapatinib 0.01 | pictilisib -0.032 | crizotinib -0.07 | [1] -0.096 | duvelisib 0.01 | gandotinib -0.077 | tozasertib -0.01 | doramapimod 0.4 | bafetinib 0.141 | [2] 0.012

INTS10 (UniProt Q9NVR2)
inactive: lapatinib 0.097 | pictilisib -0.093 | crizotinib -0.04 | [1] 0.027 | duvelisib -0.09 | gandotinib -0.168 | tozasertib 0.011 | doramapimod 0.026 | bafetinib -0.052 | [2] 0
